Laboratory results as given in PubChem BioAssay AID651820 (National Center for Advancing Translational Sciences (NCATS), 2012).
In all, about 340,000 compounds went through this assay and about 12,000 (3.5%) were called active. Roughly 18% stayed inconclusive and do not appear here. Many of the other results were omitted from the sample, so actives are more common in it than they were. Unmarked numbers belong to inactive results. Calls come from the whole dose curve; as a rule, active = well fitted inhibition curve with a large enough effect; inconclusive = small, poorly fitted or top-dose-only effect, or another doubt; inactive = no such curve, though single readings can be large or run the other way.

Test: qHTS Assay for Inhibitors of Hepatitis C Virus (HCV)
Settings: Huh7.5.1 HCVcc-Cre infection, luciferase reporter, 44 h; series mostly up to 41.8 µM; activity change, negative = inhibition: at the top concentration
Summary of the method: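 Antiviral activity was scored by luciferase reporter output from cells infected with HCVcc-Cre (~0.5 moi) in presence of compound, 44 h infection period, cells seeded 1,000/well 4 h prior.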
% is set by controls: 0 for no effect and ±100 for the full control effect; potency is the fitted concentration of half-maximal effect.

SMILES | activity change, negative = inhibition | Potency
CN(C)C(=O)N=NC(=O)N(C)C | 2.13% | 
COc1ccc(CCN(C(=O)COc2ccccc2)c2nc(-c3ccccc3)cs2)cc1OC | -26% | 
O=C(Nc1ccc2ccccc2c1[N+](=O)[O-])c1ccccc1 | -0.234% | 
Cc1ccc(S(=O)(=O)N2CCN(Cc3cccc(C)c3O)CC2)cc1 | 13.1% | 
COC(=O)c1ccc(-c2c(-c3ccccc3)ncc3cc(OC)c(OC)cc23)cc1 | -3.02% | 
CN(C(=O)COC(=O)CCCc1c[nH]c2ccccc12)c1c(N)n(Cc2ccccc2)c(=O)[nH]c1=O | -6.59% | 
CC[C@]1(C(=O)OC)[C@H]2C(=O)N(Cc3ccccc3)C(=O)[C@H]2[C@H]2CN=C(SCc3ccccc3)N21 | -13.1% | 
O=C1COc2c1ccc(O)c2O | 13.3% | 
O=C1c2ccccc2[C@@H]2C[C@@H](O)[C@H](Nc3ccccc3Cl)CCN12 | -5.58% | 
CCNC(=O)c1c(O)c2cccc3c2n(c1=O)CC3 | 11.3% | 
C/C(=N/OC(=O)c1c(-c2c(F)cccc2Cl)noc1C)c1cnccn1 | 0.663% | 
COc1ccc(OC)c(Nc2nc(-c3ccc(O)c(O)c3)cs2)c1 |  | 10 µM (active)
COc1ccccc1CNC(=O)c1ccc(N(C)S(=O)(=O)c2ccc(C)cc2)cc1 | 10.7% | 
C[C@H]1CN([C@@H](C)CO)C(=O)Cc2cc(NC(=O)Cc3ccccc3)ccc2O[C@H]1CN(C)S(=O)(=O)c1cccs1 | -7.75% | 
COc1ccc2nc(Nc3nc(-c4ccncc4)cs3)sc2c1 | -22% | 
COc1ccccc1N(C)S(=O)(=O)c1ccc(C(=O)NC2CCCCCC2)cc1 |  | 11.2 µM (active)
CCn1c(SCC(=O)Nc2ccc(Br)cc2)nc2sc3c(c2c1=O)CCN(C)C3 |  | 4.47 µM (active)
Cc1ccc(C(=O)O)c(NC=O)c1OCc1ccccc1 | 14.3% | 
O=C(COC(=O)CN1C(=O)C2CCCCC2C1=O)Nc1ccc(F)c(F)c1F (stereo not drawn) | 9.46% | 
c1ccc(-c2oc3ncnc(N4CCOCC4)c3c2-c2ccccc2)cc1 | -11% | 
CCOc1ccccc1-c1cc(C(=O)N/N=C(\C)c2cccnc2)c2ccccc2n1 | -26.8% | 
COc1c(C)cccc1C(=O)Nc1cc(Cl)ccc1N1CCOCC1 | 7.94% | 
Cc1ccc(S(=O)(=O)N(C)C)cc1NC(=O)COC(=O)/C=C/c1cccs1 | -12.4% | 
Cn1c(=O)c2c(nc(NCc3ccccc3)n2CC(N)=O)n(C)c1=O | 9.34% | 
Cc1ccc(C)c(OCC(=O)NNC(=O)C2CCC2)c1 | -7.38% | 
CCOC(=O)c1sc(=S)n2c1[nH]c(=O)c1ccc(C(=O)OC)cc12 | -9.87% | 
COC(=O)C1CCN(C(=O)NC2CC(=O)N(c3ccc4c(c3)OCCO4)C2)CC1 (stereo not drawn) | 7.38% | 
CCC(C)NCCOCCOc1ccc(Br)cc1C (stereo not drawn) |  | 11.2 µM (active)
